Assay outcomes as filed in PubChem.
USP30 inh: blocks human USP30 ubiquitin-rhodamine cleavage. Q70CQ3. purified USP30, Ub-rhodamine cleavage fluorescence. inhibition, % at 25 µM. actives 5.3% (n = 47,000). AID 1645860
Target sequence (Q70CQ3 whole entry, looked up): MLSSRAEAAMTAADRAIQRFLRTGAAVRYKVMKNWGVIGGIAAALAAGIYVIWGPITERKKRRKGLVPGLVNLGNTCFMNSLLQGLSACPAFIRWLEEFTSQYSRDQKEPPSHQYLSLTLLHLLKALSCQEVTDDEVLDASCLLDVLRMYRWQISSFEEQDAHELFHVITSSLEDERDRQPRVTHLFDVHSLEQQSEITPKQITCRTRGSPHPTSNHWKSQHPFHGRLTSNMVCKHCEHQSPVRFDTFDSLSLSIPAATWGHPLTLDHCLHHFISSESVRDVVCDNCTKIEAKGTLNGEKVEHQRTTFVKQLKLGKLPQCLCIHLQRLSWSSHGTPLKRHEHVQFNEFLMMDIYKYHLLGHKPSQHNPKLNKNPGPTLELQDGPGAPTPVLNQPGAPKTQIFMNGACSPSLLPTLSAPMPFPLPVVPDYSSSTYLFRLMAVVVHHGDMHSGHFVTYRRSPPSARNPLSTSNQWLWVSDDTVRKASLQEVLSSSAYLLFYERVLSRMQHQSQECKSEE
OTUD3 inh: blocks human OTUD3 ubiquitin-rhodamine cleavage | purified OTUD3, Ub-rhodamine fluorescence, 2 h | inhibition, % at 25 µM | actives 0.7% (n = 47,000) | AID 1645858
USP17 inh: blocks human USP17 ubiquitin-rhodamine cleavage; inhibition, % at 50 µM; purified USP17, Ub-rhodamine cleavage fluorescence, 3 h; A8MUK1; actives 6.5% (n = 47,000)
USP28 inh: blocks human USP28 ubiquitin-rhodamine cleavage; purified USP28, Ub-rhodamine cleavage fluorescence, 30 min; inhibition, % at 25 µM; actives 3% (n = 47,000); AID 1645857
Active calls of the source: *; i = inactive; nt = no result given. An excerpt weighted towards active compounds, which were near 11% of everything screened. Cut-off read from the data, not from the text of the source: active = inhibition above about 30%; inactive = the rest.

SMILES	USP30 inh	OTUD3 inh	USP17 inh	USP28 inh
CN(C(=O)c1ccncc1)[C@H]1CC[C@@]2(C)C[C@H](c3ccccc3)C[C@](C)(O2)[C@@H]1O	28.7	13.3	11.1	80.8*
CC(C)=CCC/C(C)=C/CC/C(C)=C/COc1c(O)cc(C=O)c(C=O)c1O	43.8*	83.9*	80.5*	81.1*
CCOc1ccc2c(c1)c(=O)c(C(=O)c1ccccc1)cn2CC(=O)Nc1ccc2c(c1)OCCO2	68.9*	12.5	-0.3	15.2
COc1ccc(S(=O)(=O)N2CCOC23CCN(C(=O)C2CCCCC2)CC3)cc1	-22.9	-15.7	-8.4	-18.0
COc1cc(C(=O)Nc2ccc3c(c2)OCCO3)ccc1OCC(=O)Nc1ccc(F)cc1	-9.9	-2.4	35.6*	14.2
COc1ccc(-c2cc(C(C)=O)c(C)n2CCC(=O)Nc2ccc(OC)cc2OC)cc1	81.5*	8.4	33.5*	0.0
COc1ccc(NC(=O)CSc2ccc(F)cc2)cc1	33.6*	15.6	28.1	29.2
O=C(c1noc2ccc(S(=O)(=O)Nc3cccc(F)c3)cc12)N1CCOCC1	-7.4	-6.3	-13.6	-8.9
CC1CCN(c2ccc3nnc(CCC(=O)N4CCCC4)n3n2)CC1	12.8	5.4	5.6	4.7
CCn1c(SCC(=O)c2c(C)[nH]c3ccccc23)nnc1-c1ccc2c(c1)OCCO2	53.1*	6.0	66.9*	41.0*
Cc1ccc(Cn2cc(SCC(=O)Nc3ccc(F)cc3F)c3ccccc32)cc1	21.5	-42.7	31.8*	5.5
COc1ccc(C(=O)Nc2oc3ccccc3c(=O)c2-c2ccccc2)cc1	-0.4	3.7	8.3	4.9
COC1=C(OC)C(=O)C(C/C=C(/C)CC/C=C(\C)CC/C=C(\C)CC/C=C(\C)CC/C=C(\C)CC/C=C(\C)CCC=C(C)C)=C(C)C1=O	8.4	8.9	10.4	10.1
CCOc1cc(N2CCOCC2)c(OCC)cc1NC(=O)COC(=O)c1ccc2ncsc2c1	1.9	-0.1	4.0	-2.7
CC(C)c1cc2c(c(O)c1O)[C@@]13CCCC(C)(C)[C@@H]1C[C@@H]2OC3=O	11.1	27.5	73.5*	32.6*
COc1cc2ccccc2cc1C(=O)NCc1ccccc1	27.4	19.0	17.2	26.2
O=C(NCCCN1CCN(c2ccc(F)cc2)CC1)c1ccc2c(=O)n(CCc3ccccc3)c(=O)[nH]c2c1	42.1*	28.8	31.3*	19.9
COc1ccc(NC(=O)c2ccc(-n3nnnc3SC)cc2)cc1Cl	5.9	86.6*	-3.6	14.2
Fc1ccc(F)c(-c2nnc(-c3ccc(-n4ccnc4)nc3)o2)c1	24.5	6.3	46.5*	16.7
CC(=O)Nc1ccc(S(=O)(=O)N(Cc2cc3ccc(C)cc3[nH]c2=O)CC2CCCO2)cc1 (stereo not drawn)	-23.7	2.3	0.9	-3.1
Cc1ccc(-n2ccc(=O)c(-c3nc(-c4ccccc4F)no3)n2)cc1	30.0	0.2	17.6	2.6
CCn1cc(-c2nc(-c3ccccc3)no2)c(=O)c2cc(F)ccc21	11.2	-7.2	67.3*	-1.5
O=C(c1ccc(F)cc1)N1CCC(c2ccnc(Nc3ccccn3)n2)C1 (stereo not drawn)	6.5	2.9	-1.3	6.2
Cc1cccc(OCC(=O)NCC(c2ccco2)N2CCCC2)c1C (stereo not drawn)	0.6	1.7	2.2	-1.4
O=C(NCCN1CCCC1)C1CCCN(c2cnc3nccnc3c2)C1 (stereo not drawn)	-428.6	-103.8	-107.6	-125.9
SMILES	USP30 inh	OTUD3 inh	USP17 inh	USP28 inh
COc1ccc(-c2noc(CC(=O)Nc3ccccc3OC)n2)cc1	17.3	13.1	0.2	5.8
c1ccc(-c2nc(-c3nnn(-c4ccccc4)c3-c3ccncc3)no2)cc1	10.3	2.3	50.7*	-5.7
CC1(c2ncc(CNC(=O)c3n[nH]c4c3CCCC4)cn2)CCCCO1 (stereo not drawn)	31.6*	12.4	9.8	12.3
COc1ccc(NC(=O)CSc2nccn(-c3ccc(F)c(F)c3)c2=O)cc1Cl	-87.1	-16.0	4.7	5.8
COc1ccc(N2CCN(C(=O)CN3C(=O)[C@H]4CCCN4c4ncccc43)CC2)cc1	-73.9	-21.6	34.1*	-19.9
CCOc1ccc(NC(=O)COc2cccc(-n3cnnn3)c2)cc1	34.4*	14.2	7.9	55.0*
CNc1cccc(C2CN(C(=O)c3cc(C(C)(C)C)[nH]n3)CCO2)n1 (stereo not drawn)	0.8	-4.2	-3.7	-3.8
Cc1cccc(-c2cc(C(=O)Nc3ccccc3F)[nH]n2)c1O	57.7*	19.2	89.7*	35.7*
CC(C)(C)c1ccc(OCCSc2ccccc2C(=O)O)cc1	16.8	8.6	16.2	9.0
COc1cccc(NC(=O)CCC(=O)N2CCSc3ccccc32)c1	-10.6	-3.2	-5.1	35.4*
COc1cccc(CNC(=O)C2=Cc3cccc(OC)c3OC2)c1	0.1	-0.1	-102.8	60.2*
O=C(CCn1c(=O)c2sccc2n(Cc2ccc([N+](=O)[O-])cc2)c1=O)NCc1ccccc1	49.8*	44.1*	52.3*	27.9
Cc1ccc(C)c(CN2CCC(CNC(=O)CCc3nnc4ccc(N5CCCCC5)nn34)CC2)c1	-34.2	-7.2	3.2	32.9*
CC(CN1CCC(c2[nH]nc3nccnc23)CC1)c1ccccc1 (stereo not drawn)	-81.6	-20.9	-28.5	-21.2
COC(=O)c1cc2c(ccn2C)n1CC(=O)N1CCN(c2ccccc2OC)CC1	-452.4	-109.7	-106.8	-110.9
Cc1ccc(-c2nnc(-c3nnn(-c4ccc(C)cc4)c3C)o2)cc1	35.1*	9.4	25.1	14.6
O=C(Cn1c(=O)n(-c2ccccc2)c(=O)c2ccc(C(=O)NCc3ccc4c(c3)OCO4)cc21)NCCC1=CCCCC1	55.6*	57.6*	32.9*	41.2*
Cn1cc(NC(=O)Nc2cccc3ccccc23)c2ccccc21	-60.2	-11.2	62.9*	-0.1
O=C(NCCc1nc(-c2ccc3c(c2)OCO3)n[nH]1)c1cccc(Br)c1	11.1	2.2	38.3*	12.7
COc1ccc(S(=O)(=O)N2CCc3ccccc32)cc1C(=O)OCC(=O)Nc1c(C(C)C)cccc1C(C)C	-14.4	-11.4	-16.0	-10.3
O=C(/C=C/c1ccc2c(c1)OCO2)NCCCn1ccnc1	27.3	15.2	3.2	15.6
O=C(Cn1c(N2CCC(Cc3ccccc3)CC2)nc2ccccc21)c1ccccc1	42.3*	17.5	19.9	9.0
CCOC(=O)COc1nc(-c2ccccc2)cc(-c2cccs2)c1C#N	-9.1	-8.7	-4.7	-14.0
COc1ccc(C(=O)N(Cc2ccc(C)cc2)Cc2ccco2)cc1	34.3*	16.2	32.6*	29.5
O=C(CSc1nc2cc(S(=O)(=O)Nc3ccccc3Cl)ccc2o1)Nc1ccc(N2CCOCC2)cc1	53.2*	21.8	nt	22.5
CC(C)c1ccc(C(C(=O)NC2CCCCC2)N(C(=O)c2cnccn2)c2cccc(F)c2)cc1 (stereo not drawn)	65.5*	18.1	27.9	15.6
Cc1sc(-c2ccc(Cl)nc2)nc1OC(=O)c1ccc(F)cc1F	44.5*	13.5	53.3*	10.0
Cc1cc(C)cc(NC(=O)Nc2ccccc2SCc2cc(=O)n3oc(C)cc3n2)c1	11.3	4.2	10.8	3.4
